# Screens (PubChem BioAssay)
# rCAG RNA binder = binders of r(CAG) RNA repeats, primary screen, biochemical, fluorescence; r(CAG) RNA repeat, TO-PRO-1 dye displacement fluorescence; inhibition, % at 3 µM; hit rate 1.3% among 370,000; AID 651821, 2012;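 active = inhibition above the plate cutoff, the mean of all test compounds on that plate plus 3 SD, cut at about 35% in these data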;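 also: higher means more dye released from RNA so lower well fluorescence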
# FAS TE block = FAS thioesterase domain inhibitors, primary screen, biochemical, fluorescence intensity, uHTS; Fatty acid synthase (Homo sapiens), P49327; recombinant FAS-TE, OMFH fluorogenic substrate, fluorescence endpoint; inhibition, % at 15 µM; hit rate 0.67% among 360,000; AID 602261, 2012;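 active = compounds whose normalised, plate-corrected inhibition of enzyme fluorescence in the single-dose primary screen is 50% or more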
# NadD block = inhibitors of S. aureus NadD, primary screen, biochemical, colorimetric, uHTS; purified NadD enzyme, colorimetric absorbance read-out; hit rate 0.78% among 360,000; Nicotinate-nucleotide adenylyltransferase NadD (Staphylococcus aureus N315); AID 602399, 2012; inhibition, % at 20 µM; in the data active = inhibition above about 26%
# GRIN3A LBD mod = binders of NR3A ligand-binding domain, primary screen, biophysical, differential scanning fluorimetry, uHTS | NR3A LBD differential scanning fluorimetry, Tm shift; 0% = protein alone, 100% = glycine-bound protein | Tm shift relative to glycine control, % at 25 µM | hit rate 2.5% among 340,000 | AID 1259313, 2017;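 active = melting temperature shift of at least 10% of the positive control shift, at one fixed dose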
# Hits are given with their value; - = inactive; . = not tested or not shown. The list is not random: actives were taken first. Their share in the collection is about 4.3%.
SMILES,rCAG RNA binder,FAS TE block,NadD block,GRIN3A LBD mod
c1ccc(-c2cccc3[nH]cc(-c4ccccc4)c23)cc1,-,.,.,.
COC(=O)c1ccc2nc(-c3ccc(Cl)cc3)c(Cc3ccccc3)n2c1,-,.,.,.
CC(C)Cn1c(N)c(C(=O)COC(=O)c2cc(C3CC3)nc3ccccc23)c(=O)n(C)c1=O,-,.,.,-
COc1ccc(OCC(=O)Nc2nc3ccc(NC(C)=O)cc3s2)cc1,-,-,-,14.1
COc1cc(/C=C(/C#N)c2ccccc2)ccc1Oc1ccc([N+](=O)[O-])cn1,-,-,-,-
CCCN1CCCCC(NC(=O)OC(C)(C)C)C1=O (stereo unspecified),-,.,.,.
Clc1ccc(C2Nc3cccc4cccc(c34)N2)cc1Cl,-,-,-,-
COc1cc(C(=O)NNC(=O)C2CC2)cc(OC)c1OC,-,-,-,15
Cc1cc2nc(-c3ccco3)c(CC(C)(C)C)n2c(C)c1Br,-,-,-,.
CCOc1ccc(NS(=O)(=O)c2ccc(NS(=O)(=O)c3cccs3)cc2)cc1,-,-,-,-
Cc1c(CCC(=O)O)c(=O)oc2cc3occ(-c4ccc(Cl)cc4)c3cc12,59,-,-,-
C/C(=N/NC(=O)CNC(=O)/C=C/c1ccccc1)c1ccco1,-,-,-,-
O=C(O)Cc1ccc(NC(=O)c2ccc3c(c2)C(=O)N(CC2CCCO2)C3=O)cc1 (stereo unspecified),-,-,-,11
COc1ccc(NC(=O)Nc2ccc(OC)cc2)cc1,-,-,-,13.2
C/C(=N\Nc1cccc([N+](=O)[O-])c1)c1cc(F)ccc1O,-,-,-,10
CCc1ccc(NC(=O)NNC(=O)c2cc3ccccc3cc2O)cc1,-,-,-,10
O=C(c1ccc2ccccc2c1)N1CCN(c2ccc([N+](=O)[O-])c(N3CCOCC3)c2)CC1,-,-,-,17
CCOC(=O)N1CCN(C(=O)C[C@H]2C[C@@]3(C(=O)OC)C(=C[C@H](C(C)(C)C)O[C@@H]3C)N(Cc3ccccc3)C2=O)CC1,-,.,.,.
Oc1[nH]c(=S)sc1C=C1N=c2ccccc2=N1,-,-,-,18
COc1ccc(N2C(=O)C3CCCCC3C2=O)cc1NC(=O)c1ccccc1 (stereo unspecified),-,-,-,38.5
CCCn1c(C2CCCN2c2nc(C)cs2)nc2cc(Cl)c(Cl)cc21 (stereo unspecified),-,-,-,-
CC(=O)Nc1ccc(C(=O)Nc2ccc(S(=O)(=O)N3CCCCC3)cc2)cc1,-,-,-,23
COc1ccc(NC(=O)Nc2ccc3[nH]ccc3c2)cc1,-,-,-,34.8
O=C(/C=C/c1ccc(Br)cc1)c1ccc(NC(=O)c2ccco2)cc1,-,-,-,24
COc1ccc(NC(=O)c2cc3ccc4c5ccccc5[nH]c4c3cc2O)cc1,-,-,-,230
SMILES,rCAG RNA binder,FAS TE block,NadD block,GRIN3A LBD mod
COc1ccc(NC(=O)Nc2ccc3nccnc3c2)cc1,-,-,-,-
O=C(CN1C(=O)CS/C1=C\c1nc(-c2ccc(Cl)cc2)cs1)Nc1cccnc1Cl,-,-,-,-
O=C(CSc1nc2ccccc2o1)Nc1nc2ccc(Br)cc2s1,-,-,-,-
CCCCNC(=O)C1(C(C)=O)CC(C(=O)OCC)=NO1 (stereo unspecified),-,.,.,.
O=C(N/N=C/c1ccc2c(c1)OCO2)c1cc(-c2ccc(F)cc2)nc2ccccc12,-,-,-,25
c1ccc2c(-c3csc(-c4ccncc4)n3)c[nH]c2c1,-,-,-,27
O=C(O)c1cccc(NC(=O)c2ccccc2NC(=O)c2ccco2)c1,-,-,-,-
Cc1cccc(NC(=S)N(Cc2cccs2)Cc2cc3cc(C)ccc3[nH]c2=O)c1,-,-,-,-
CCOC(=O)c1sc(=S)n(Cc2ccccc2)c1C,-,-,-,14
CC(C)(C)NC(=O)C[C@H]1C[C@H](C(=O)N2CCOCC2)[C@@]2(CCC3CCCC3)c3[nH]c4cc(-c5ccco5)ccc4c3CCN2C1=O,.,57.5,-,-
COc1ccc2cc3c(N)nn(C(=O)c4ccc(Cl)c([N+](=O)[O-])c4)c3nc2c1,-,-,-,22.0
NC(=S)Nc1ccc(S(=O)(=O)c2ccc(NC(N)=S)cc2)cc1,-,-,-,23
Cc1ccc(O)c(NC(=O)c2cccc(S(=O)(=O)N3CCCCC3)c2)c1,-,-,-,-
CN(CCc1ccccn1)C(=O)[C@@H](Cc1ccccc1)NC(=O)[C@H]1O[C@@H](n2ccc(=O)[nH]c2=O)[C@H](O)[C@@H]1O,-,.,.,.
CC(=O)c1cccc(NC(=O)/C(=C\c2cccnc2)NC(=O)c2ccccc2)c1,-,-,-,-
CCNS(=O)(=O)c1ccc(NC(=O)Nc2ccccc2OC)cc1,-,-,-,14.4
O=C(N/N=C/c1c[nH]c2ccccc12)c1cc(-c2ccccc2)n[nH]1,-,-,-,31
CC(=O)C1=C(C)N(CC(C)C)C(=S)NC1c1ccc(Br)cc1 (stereo unspecified),-,.,.,.
N#C/C(=C(/O)COC(=O)c1ccc(O)cc1)c1nc2ccccc2[nH]1,-,-,-,-
COc1ccc(/C=N/n2c(-c3cc(C)[nH]n3)n[nH]c2=S)cc1,-,-,-,-
CCOc1ccc(S(=O)(=O)Nc2ccc(C(=O)NNC(=O)c3ccncc3)cc2)cc1,-,-,-,-
Cc1nc(Nc2ccccc2)sc1C(=O)Nc1ccccc1,-,-,-,38
Cc1nc(N)sc1-c1csc(Nc2cccc(O)c2)n1,-,-,-,-
COc1ccccc1C1Nc2cccc3cccc(c23)N1,-,-,-,-
COc1ccc2[nH]cc(/C=N/NS(=O)(=O)c3ccc(C)cc3)c2c1,-,-,-,24.8
SMILES,rCAG RNA binder,FAS TE block,NadD block,GRIN3A LBD mod
O=C(/C=C\c1cn(-c2ccccc2)nc1-c1ccccc1)Nc1nccs1,-,-,-,28
Cc1c2cc[n+](CCN3CCCCC3)cc2c(C)c2c1[nH]c1ccc(O)cc12,.,-,48.3,-
CCN(CC)C(=O)CC[C@@H]1CC[C@]2(CCCN(C(=O)c3ccco3)C2)O1,-,.,.,.
Cc1ccc(-n2c(Cc3cccs3)nnc2SCc2ccc(Br)cc2)cc1,-,.,.,.
O=C(c1ccccc1)n1ccc2ccc(-c3ccc4ccn(C(=O)c5ccccc5)c4c3)cc21,-,.,.,.
COC(=O)c1ccc(Cn2ccc3ccc(-c4ccc5ccn(C(=O)c6ccccc6OC)c5c4)cc32)cc1,-,.,.,.
CCOc1ccc(NC(=S)Nc2ccc3nsnc3c2)cc1,-,-,-,22
CCn1c(SCC(=O)Nc2nc(-c3ccc(C)cc3)cs2)nnc1-c1ccccc1,-,-,-,-
CCOc1ccc(-c2nn(-c3ccccc3)cc2/C=C2\SC(=S)N(Cc3ccco3)C2=O)cc1,-,-,-,-
O=C1C2(CCCC13COC(c1ccc(O)cc1)OC3)COC(c1ccc(O)cc1)OC2 (stereo unspecified),-,.,.,26.0
O=C(Nc1ccccc1)N1C(=O)C2(OCCO2)c2ccccc21,-,-,-,13
Cc1ccc(C(=O)/C=C/c2c[nH]c3ccccc23)cc1,-,-,-,28
